Source: PubChem BioAssay AID1259418 (Broad Institute, 2018)
In all, about 3,400 compounds went through this assay and about 840 (25%) were called active. About 11% were inconclusive and are not listed. A selection follows. Results with a measured potency or affinity are listed apart. A number with no mark means an inactive call.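 The calls were made as follows: active = fitted half-maximal concentration of signal decrease at or below twice the sample's top tested concentration; inconclusive = flat curve between -70 and -30 percent, or poor fit; inactive = flat within 30 percent, signal rise, or potency above limit.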

Assay: inhibitors of Toxoplasma growth in IFN-γ-primed HeLa – cell-based, ME49Luc, luciferase, 72 h, dose response (AID 1259418)
Conditions: T. gondii ME49Luc in IFN-y HeLa, active compounds read low, -100% = high-dose IFN-γ control wells; at 19.5 µM unless noted

SMILES | max activity
CCOc1ccccc1-c1nc(CSc2nc3c(c(=O)[nH]2)CN(Cc2ccccc2)CC3)c(C)o1 | 18.7%
O=C1CCc2cc(NC(=O)C3CCC3)ccc2N1 | -4.89% [at 0.68 µM]
CCC(=O)N1CCC2(CC1)Nc1cc(F)ccc1-n1cccc12 | 8.79% [at 0.68 µM]
CC1CCCN(c2nc(-c3ccc(Cl)cc3)nc3ccccc23)C1 (centres undefined) | -6.84% [at 2.6 µM]
COc1ccccc1-c1nc(C)c(-c2ccc(SCc3cccc(C)c3)nn2)s1 | 12.4% [at 10 µM]
COCCCNC1=NCCNC12CCN(S(=O)(=O)c1ccc(C)c(C)c1)CC2 | 15.1% [at 0.16 µM]
Clc1ccccc1CSc1nc(NC2CCCCC2)c2ccccc2n1 | 13.8%
Cc1ccc(-c2nc3c(s2)CN(C(=O)Nc2ccccc2C(F)(F)F)CC3)cc1 | 101% [at 10 µM]
COc1ccc(-c2nc(Nc3cc(C)ccc3C)c3ccccc3n2)cc1 | 25.6%
CCCNC(=O)N1[C@H](C#N)[C@H](c2ccc(-c3ccccc3F)cc2)[C@H]1CO | -14.6%
CCCNC(=O)N1[C@H](C#N)[C@@H](c2ccc(-c3ccccc3F)cc2)[C@H]1CO | -20.5% [at 0.6 µM]
CCc1nc(OCC(=O)Nc2cc(Cl)c(OC)cc2OC)c2ccccc2n1 | 17% [at 0.16 µM]
COc1ccc(OC)c(NC(=O)N2CCc3nc(-c4ccc(C)cc4)sc3C2)c1 | 13.3%
CN1C(=O)CCc2cc(NC(=O)c3ccco3)ccc21 | 172%
COc1ccc(OC)c(NC(=O)N2CCc3nc(-c4ccccc4)sc3C2)c1 | 6.12%
CCC(C(=O)N1CCC[C@@H]1C(=O)NCCc1csc(-c2ccccc2)n1)c1ccccc1 (some centres undefined) | 13.1% [at 2.6 µM]
Cc1ccc(CN2CCCn3nc(C(=O)N4CCC(N5CCCCC5)CC4)cc3C2=O)cc1 | -18.3% [at 5 µM]
O=C(Nc1ccc(-c2nc(-c3ccccc3)co2)cc1)NC1CCCCC1 | 71.1%
O=C(Cn1cccc1-c1nc(-c2ccccc2)cs1)N1CCC(N2CCCCC2)CC1 | 7.65% [at 10 µM]
Cc1ccc(-c2nc(Cn3nnc(-c4nc(-c5ccc(Br)cc5)no4)c3C)c(C)o2)cc1 | 26.9%
Fc1cccc(-c2noc(-c3ccc(N4CCC(N5CCCCC5)CC4)nc3)n2)c1 | 21.6% [at 5 µM]
Cc1cccc(-c2noc(-c3ccc(N4CCC(N5CCCCC5)CC4)nc3)n2)c1 | 26.5% [at 10 µM]
Cc1ccc(Nc2ncnc3c2cnn3-c2ccc(Cl)cc2)cc1 | 81.3% [at 10 µM]
O=C(Nc1ccc(Br)cc1)Nc1ccc(-c2nc(-c3ccccc3)co2)cc1 | -11.6%
CCc1cc(C(=O)Nc2ccc(C)cc2-c2cc(C)[nH]n2)c2c(C)noc2n1 | 19.5% [at 10 µM]

SMILES | max activity
O=C(NCCN1CCCC1)[C@H]1[C@H](CO)[C@H]2Cn3c(cccc3=O)[C@H]2N1Cc1ccccn1 | 48.1%
C=CCN1C(=O)COC2(CCN(Cc3ccc(C)s3)CC2)C1C (centres undefined) | 27.2%
COc1ccc(NC(=O)CN2CCC3(CC2)N=C(c2ccc(F)cc2)C(=O)N3)cc1OC | -16.1% [at 10 µM]
Cc1ccc2c(c1)cc(S(=O)(=O)c1ccccc1)c(=O)n2CC(=O)N1CCCCC1 | -6.78% [at 0.68 µM]
Cc1ccc2c(c1)cc(S(=O)(=O)c1ccccc1)c(=O)n2CC(=O)N1CCCC1 | -8.58% [at 5 µM]
Clc1ccccc1-c1nc(NCCN2CCCc3ccccc32)c2ccccc2n1 | 37.1%
Cc1ccc(-c2nc(CN3CCN(C(=O)Nc4cccc(C)c4)CC3)c(C)o2)cc1 | -23.6%
CCOC(=O)c1ccc(NC(=O)N2CCN(Cc3nc(-c4cccc(Cl)c4)oc3C)CC2)cc1 | 13.5% [at 1.35 µM]
Cc1ccc(-c2nc(CN3CCN(C(=O)Nc4ccc(Cl)cc4)CC3)c(C)o2)cc1 | 22.8% [at 0.16 µM]
CCc1ccc(NC(=O)N2CCN(Cc3nc(-c4ccc(C)cc4)oc3C)CC2)cc1 | -17.1% [at 0.68 µM]
Cc1ccc(NC(=O)N2CCN(Cc3nc(-c4ccc(C)cc4)oc3C)CC2)cc1 | 13.6% [at 0.16 µM]
CCCNC(=O)N1CCN(Cc2nc(-c3ccc(OCC)cc3)oc2C)CC1 | 7.68%
Cc1ccc(-c2nc(CN3CCN(C(=O)NC(C)C)CC3)c(C)o2)cc1 | -10.1% [at 0.35 µM]
Cc1ccc(NC(=O)N2CCN(Cc3nc(-c4ccccc4C)oc3C)CC2)cc1 | 9.16% [at 2.6 µM]
COC(=O)c1cccc(NC(=O)Nc2ccc(-c3nc(-c4ccc(C)cc4C)co3)cc2)c1 | 21.2%
Cc1ccc(-c2coc(-c3ccc(NC(=O)c4ccccc4)cc3)n2)c(C)c1 | 20.4% [at 10 µM]
Cc1ccc(-c2coc(-c3ccc(NC(=O)Nc4ccc5c(c4)OCCO5)cc3)n2)c(C)c1 | 48.2%
Cc1ccc(CNC(=O)C2(C)CCC(=O)N2CCc2c[nH]c3ccccc23)cc1 (centres undefined) | -12.5% [at 0.35 µM]
O=C(Nc1ccc(-c2nc(-c3ccccc3)co2)cc1)Nc1ccccc1Br | 65.8% [at 10 µM]
Cc1ccc2c(c1C)-n1cccc1C1(CCN(C(=O)CC(C)C)CC1)N2 | 7.04% [at 0.68 µM]
O=C(Cc1ccccc1Cl)N1CCC2(CC1)Nc1ccccc1-n1cccc12 | 15.3% [at 10 µM]
COc1ccc(S(=O)(=O)N2CCC[C@@H]2C(=O)NCCc2csc(C)n2)cc1Cl | 8.05% [at 10 µM]
CCOCCCNC(=O)c1ccc2ccc(N3CCN(CC4CC4)CC3)n2c1 | 42.5%
CCOc1cccc(-c2noc(-c3nnn(Cc4nc(-c5cccc(C)c5)oc4C)c3C)n2)c1 | 8.84%
Cc1ccccc1-c1nc(CN2CCN(C(=O)Nc3ccccc3)CC2)c(C)o1 | -12.3% [at 2.6 µM]

SMILES | max activity
CCOc1ccc(-c2nc(CN3CCN(C(=O)NCCc4ccccc4)CC3)c(C)o2)cc1 | -9.01% [at 0.68 µM]
CCOc1ccc(-c2nc(CN3CCN(C(=O)Nc4cccc(OC)c4)CC3)c(C)o2)cc1 | 16.9% [at 0.35 µM]
COc1ccc(NC(=O)N2CCN(Cc3nc(-c4ccc(C)cc4)oc3C)CC2)cc1OC | 9.7%
O=C(Cc1ccc(Cl)cc1)Nc1ccc(-c2nc(-c3ccccc3)co2)cc1 | 17.2% [at 2.6 µM]
CCOC(=O)C(=O)Nc1ccc(-c2nc(-c3ccc(C)cc3C)co2)cc1 | 44.4%
CC(C)c1ccc(C(=O)N=C(N)N)cc1S(C)(=O)=O | 11.6%
Cc1ccsc1C(=O)N1CCc2nc(-c3cnn(C)c3)nc(NC(C)C)c2C1 | -26.1% [at 0.16 µM]
CCOc1ccc(-c2nc3c(s2)CN(S(=O)(=O)c2cccc(C)c2)CC3)cc1 | 29%
COc1ccc(-c2nc3c(s2)CN(S(=O)(=O)c2cccc(F)c2)CC3)cc1 | 9.88%
CCS(=O)(=O)N1CC(=O)N2[C@H](CO)[C@@H](c3ccc(-c4cccc(F)c4)cc3)[C@@H]2C1 | -8.63%
Cc1ccc(-c2coc(-c3ccc(NC(=O)Nc4ccccc4C)cc3)n2)c(C)c1 | 21.8% [at 10 µM]
Cc1ccc(OCC(=O)Nc2ccc(-c3nc(-c4ccc(C)cc4)co3)cc2)cc1 | 20.2%
COc1ccccc1-c1nc(Cn2c(=O)c3c(C)cc(C)nc3n(-c3ccccc3)c2=O)c(C)o1 | 9.28% [at 2.6 µM]
Cc1ccc2c(c1C)-n1cccc1C1(CCN(C(=O)COc3ccc(Cl)cc3)CC1)N2 | -7.41% [at 1.35 µM]
O=C(CCC1Nc2c3ccccc3nc(=S)n2C1=O)NCc1cccs1 (centres undefined) | 14.7% [at 5 µM]
Cc1nc(OCC(=O)Nc2ccccc2C)c2ccccc2n1 | 19.6% [at 0.68 µM]
CO[C@@H]1CCN(c2ncccn2)C[C@@H]1Cc1cccc(C)c1 | 9.87%
COc1ccc(C[C@H]2CN(C(=O)c3ccnn3C)CC[C@H]2OC)cc1 | 30.4%
O=S(=O)(c1cccc(C(F)(F)F)c1)N1CCC(N2CCOCC2)CC1 | 20.6% [at 0.16 µM]
CN(C)C(=O)CN1CCOCC2(CCN(CC3CCOC3)CC2)C1 (centres undefined) | 23.8%
Cc1ccc(C)c(-c2coc(-c3ccc(NC(=O)NC4CCCC4)cc3)n2)c1 | 6.74%
Cc1ccc2c(c1C)-n1cccc1C1(CCN(C(=O)CC3CCCCC3)CC1)N2 | -13.7% [at 0.16 µM]
CCC(CC)C(=O)N1CCC2(CC1)Nc1ccc(C)c(C)c1-n1cccc12 | -6.76% [at 0.35 µM]
CCOc1ccc(S(=O)(=O)N2CCC[C@@H]2C(=O)NCCc2csc(C)n2)cc1 | -13.1%
